Compound activity: PubChem, National Center for Advancing Translational Sciences (NCATS)
D1 ag = human D1 receptor agonism. activation, % at 2 µM. 360,000 compounds, 1% hits. P21728. HEK293 T-REx D1 cells, calcium flux, agonist mode. AID 504660
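Inducible HEK293 T-REx D1 cells, force-coupled to calcium signalling, were plated at 4000 cells/well with tetracycline and held overnight at 30 C. After no-wash calcium dye loading, compound-evoked calcium rise over 180 s flagged agonists.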
TRHR agonist = TRH receptor (human) agonism; P34981; TRHR cells, calcium flux fluo-8, FDSS agonist mode; activation, % at 2 µM; 360,000 compounds, 0.18% hits
Target sequence (P34981 whole entry, looked up): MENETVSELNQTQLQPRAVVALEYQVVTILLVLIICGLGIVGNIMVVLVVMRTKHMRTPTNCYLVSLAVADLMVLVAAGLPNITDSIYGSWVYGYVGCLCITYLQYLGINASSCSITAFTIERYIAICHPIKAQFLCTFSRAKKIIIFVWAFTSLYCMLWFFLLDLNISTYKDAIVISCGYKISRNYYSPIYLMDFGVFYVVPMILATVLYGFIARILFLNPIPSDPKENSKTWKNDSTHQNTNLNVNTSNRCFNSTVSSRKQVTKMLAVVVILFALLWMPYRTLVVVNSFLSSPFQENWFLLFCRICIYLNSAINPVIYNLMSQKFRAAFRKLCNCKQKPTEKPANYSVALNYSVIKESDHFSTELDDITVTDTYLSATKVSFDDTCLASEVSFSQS
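TRHR-expressing cells loaded with fluo-8 calcium dye; 23 nL library compound pin-transferred, kinetic FDSS fluorescence (Ex 480/Em 530) recorded about 180 s for agonist-induced calcium release, before a 10 nM TRH EC20 addition for potentiator mode.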
TRHR enhancer = TRH receptor (human) allosteric enhancement; P34981; TRHR cells, fluo-8 calcium fluorescence, EC20 TRH enhancement; enhancement, % at 2 µM; 360,000 compounds, 0.66% hits; in the data active means enhancement above about 30%
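Enhancer read-out: after compound pinning and an initial kinetic agonist-mode read, an EC20 of TRH (10 nM final) was injected and fluo-8 calcium signal (Ex 480/Em 530) followed at 1 s/cycle for 100 cycles in TRHR-expressing cells.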
D1 PAM = potentiators of human D1 dopamine receptor | HEK293 TREx D1 cells, calcium flux, dopamine EC20 potentiation | AID 504651 | 360,000 compounds, 0.036% hits | potentiation, % at 10 µM; in the data active means potentiation above about 30%
D1 antag = antagonists of human D1 dopamine receptor; activity change, negative = inhibition, % at 10 µM; HEK293 TREx D1 cells, calcium flux, dopamine EC80; hits give low values; AID 504652; 360,000 compounds, 3.2% hits; in the data active means activity change below about -30%
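After overnight tetracycline induction at 30 C, force-coupled D1 HEK293 cells took up a no-wash calcium dye at room temperature. Compounds were added and monitored 180 s, and the response to EC80 dopamine was then recorded.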
Numbers stand for hits; 0 = inactive; - = no result given. Shown are actives, neighbours in structure and some others; about 4.7% of the full set was active somewhere. Unless noted, no stated cut-off is given here; in the data, active means activation above about 30%; inactive means the rest.

SMILES	D1 ag	TRHR agonist	TRHR enhancer	D1 PAM	D1 antag
Cc1ccc(-c2ccc(=O)n(CC(=O)NC(C)c3ccccc3)n2)cc1 (stereo not drawn)	0	0	0	0	0
Cc1ccc2c(c1)C1CN(C)CCC1N2C(=O)c1cccc(S(=O)(=O)N2CC(C)CC(C)C2)c1 (stereo not drawn)	0	0	0	0	0
CCOc1ccc(/C=C2/SC(=O)NC2=S)cc1	0	0	0	0	0
O=C(O)c1ccc2c(c1)C(=O)N([C@H](Cc1ccc(-c3ccccc3)cc1)C(=O)O)C2=O	0	0	0	0	-35
Cc1ccc(CN2C(=O)C(O)(c3c[nH]c4ccccc34)c3cc(Cl)ccc32)cc1 (stereo not drawn)	0	0	0	0	0
Cc1ccc(C(=O)Nc2cccc(N3C(=O)C4CCC(C)CC4C3=O)c2)cc1 (stereo not drawn)	0	0	33.4	0	0
N#Cc1nc(Nc2ccc(Br)cc2)nc(NC2CCCC2)n1	0	0	0	0	0
COc1cc(C)c(Cl)c(C)c1S(=O)(=O)NC1CC(C)(C)NC(C)(C)C1	0	0	39	0	0
COc1cc2ccccc2cc1C(=O)Nc1ccc(N2CCN(C)CC2)cc1	0	0	0	0	-61
Cc1ccccc1C(=O)NCCc1sc(-c2ccc(Cl)cc2)nc1C	0	0	0	0	-38
C=CCC(Nc1ccccc1)c1ccc(OC)c(OC)c1 (stereo not drawn)	0	0	0	0	-40
CC(C)(CNC(=O)c1ccc(S(=O)(=O)Nc2cccc(C(F)(F)F)c2)cc1)N1CCOCC1	0	0	35	0	0
CCC(C)NC(=O)CCNS(=O)(=O)c1ccc(Br)cc1 (stereo not drawn)	0	0	0	0	-93
Cc1ccc(-c2csc3nc(-c4ccncc4)[nH]c(=O)c23)cc1	0	0	0	0	-34
CC(C)CN(C(=O)COC(=O)c1cccnc1Cl)c1c(N)n(Cc2ccccc2)c(=O)[nH]c1=O	0	0	0	0	-34.9
CNc1oc(-c2ccc(OCc3ccccc3)cc2)nc1C#N	0	0	0	0	-32
CCCn1c2ccccc2c2cnn(CC(=O)N3CCN(c4ccccc4F)CC3)c(=O)c21	0	0	0	0	0
CC(=O)c1ccc(N2CCN(C(=S)Nc3cccc(F)c3)CC2)cc1	0	0	0	0	-40
O=C(Nc1cccc(Cl)c1)N1Cc2ccccc2Oc2ncccc21	0	0	0	0	0
O=C(CN1C(=O)C(=O)N(Cc2ccccc2)C1=O)c1ccc[nH]1	0	0	0	0	0
COc1cccc(-c2ccc3c(N)c(C(=O)Nc4cc(C(F)(F)F)ccc4OC)sc3n2)c1	0	0	0	0	-35
CC(=O)c1ccc(NC(=O)CSc2nccn2Cc2ccc3c(c2)OCO3)cc1	0	0	0	0	0
COc1ccccc1OCC(=O)N(Cc1nc(-c2ccccc2)no1)C(C)C	0	0	0	0	0
Cc1ccccc1OCC(=O)Nc1ccc(S(=O)(=O)Nc2ncccn2)cc1	0	0	0	0	0
CCC(C)c1ccccc1OCCOCCN1CCCC1 (stereo not drawn)	0	0	0	0	-30
SMILES	D1 ag	TRHR agonist	TRHR enhancer	D1 PAM	D1 antag
O=C(CN1C(=O)c2ccccc2C1=O)NC1CCCCCC1	0	0	33	0	0
Cc1ccc(C(=O)COC(=O)CCN2C(=O)C3C4CCC(C4)C3C2=O)cc1[N+](=O)[O-] (stereo not drawn)	0	0	0	0	-42
CN(C)S(=O)(=O)c1cc(NC(=O)CN2CCOCC2)ccc1Cl	0	0	0	0	0
Cc1cc2c(=O)n(CC(=O)N3CCN(c4ccccc4)CC3)cnc2s1	0	0	0	0	0
O=S(=O)(c1ccccc1)c1nnn2c1nc(NC1CCCCCC1)c1sccc12	0	0	0	0	0
Cc1cccc(Cc2c(C)nc3nc(SCC(=O)NCc4ccccc4)nn3c2C)c1	0	0	0	0	0
Cc1ccc(O)c(NC(=O)c2cccc(S(=O)(=O)N3CCCCC3)c2)c1	0	0	0	0	0
COc1ccccc1CCNC(=O)Cn1ccc2cc(S(=O)(=O)N3CCCCC3)ccc21	0	0	0	0	0
CC(C)CCOc1ccc(C(=O)NCC2OCCc3ccccc32)cc1 (stereo not drawn)	0	0	0	0	0
COc1cc(SC)ccc1C(=O)Nc1cccc(S(=O)(=O)NC2=NCCCCC2)c1	0	0	0	0	-38
COc1cc(C2CC(=O)c3c([nH]c(C(=O)OC4CCCC4)c3C)C2)cc(OC)c1OC (stereo not drawn)	0	0	0	0	0
Cc1cccc(C)c1NC(=O)c1cc(S(=O)(=O)N2CCc3ccccc32)cn1C	0	0	0	0	-47.3
O=C1/C(=C/c2cccs2)CCC/C1=C\c1cccs1	0	0	0	0	0
Cc1ccc(Nc2cc(-n3cccn3)ncn2)c(C)c1	0	0	0	0	0
COc1ccccc1NC(=O)c1cc2c([nH]c1=O)CC(C)(C)CC2=O	0	0	0	0	0
Fc1ccc(C2=NNC(=NCc3ccccc3)SC2)cc1F	0	0	0	0	-40.2
Clc1ccc(Nc2c(-c3ccccc3Cl)nc3ccc(Cl)cn23)cc1	0	0	0	0	-41
Cc1cccc(Cn2cc(C(=O)Nc3ccc(F)c(C(F)(F)F)c3)ccc2=O)c1	0	0	0	0	0
CSc1cccc(NC(=O)N2CCN(C)CC2)c1	0	0	36.5	0	0
Cc1ccc(NC(=O)N2CCN(c3ccc(Cl)c(Cl)c3)CC2)cc1	0	0	0	0	-30
Cc1cccc(NC(=O)Cc2csc(COc3cccc(C)c3)n2)c1	0	0	0	0	0
COc1ccc2oc(C(=O)OCC(=O)NC3(C#N)CCCC3)c(C)c2c1	0	0	0	0	-49
Cc1cc(C)n(C(=O)CNC(=O)c2cccs2)n1	0	0	37	0	0
Cc1c(CNC2CCC(C)CC2)c(C(=O)O)c(C)n1Cc1ccccc1F (stereo not drawn)	0	0	0	0	-49.1
CCCC1O[C@@H]2C[C@H]3[C@@H]4CCC5=CC(=O)C=C[C@]5(C)[C@H]4[C@@H](O)C[C@]3(C)[C@]2(C(=O)CO)O1 (stereo partly drawn)	0	0	33	0	0
O=C(OCn1nnc2ccccc2c1=O)c1ccc(Br)o1	0	0	33	0	0
Cc1ccc(O)c(C(=O)c2cnc3c(c2)COc2ccccc2-3)c1	0	0	0	0	0
Cc1ccc(NC(=O)CCCn2c(=O)c3cccn3c3ccccc32)c(C)c1	0	0	0	0	0
COc1ccc(C(=O)NCc2ccc3c(c2)CCN3C(=O)c2ccccc2)cc1	0	0	0	0	0
